Assay outcomes from PubChem.
Sampled rows, rich in hits. Any-hit rate of the full collection: about 3.2%.
GLP-1R inv ag – GLP-1 receptor (human) inverse agonism. HEK293 GLP-1R CRE-luciferase, luminescence, 24 h; GLP-1R form is constitutively active. 1.6% of 410,000 active. Potency, µM (series often up to 38.3 µM), for the others: top-dose activity change, negative = inhibition, most hits filed as inhibitors; further: on the % scale 0 is the no-effect control and ±100 the full control effect; nearly all actives have a fitted effect of over 55% in size
Target sequence (P43220 whole entry, looked up): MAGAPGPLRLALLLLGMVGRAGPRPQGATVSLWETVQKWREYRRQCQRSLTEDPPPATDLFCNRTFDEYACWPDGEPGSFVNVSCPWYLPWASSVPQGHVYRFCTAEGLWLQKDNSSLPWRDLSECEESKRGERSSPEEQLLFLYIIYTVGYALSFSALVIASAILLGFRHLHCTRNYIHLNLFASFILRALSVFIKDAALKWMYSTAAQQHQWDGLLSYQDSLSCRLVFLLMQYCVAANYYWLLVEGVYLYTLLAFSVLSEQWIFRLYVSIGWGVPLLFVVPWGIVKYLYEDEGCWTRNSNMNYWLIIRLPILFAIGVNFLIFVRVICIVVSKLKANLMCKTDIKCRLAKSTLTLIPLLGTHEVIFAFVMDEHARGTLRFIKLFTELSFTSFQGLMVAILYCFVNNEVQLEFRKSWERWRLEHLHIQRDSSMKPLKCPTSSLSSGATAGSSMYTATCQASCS
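HEK293 cells stably co-expressing constitutively active GLP-1R and a cAMP-responsive luciferase reporter were seeded in DMEM with 10% Nu serum, given compounds after 12 h, and incubated 24 h at 37 deg C. Luminescence was then read.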
ClpP mod – qHTS Assay for Activators of ClpP. ATP-dependent Clp protease proteolytic subunit (Bacillus subtilis (strain 168)), P80244. purified B. subtilis ClpP, FRET peptide cleavage, 20 min. Potency, µM (highest dose often 57.5 µM), inactives show at the highest dose activity change, negative = active. 1.9% of 340,000 active; active means well fitted falling curve with a large enough effect; inconclusive means small, poorly fitted or top-dose-only effect; inactive means no such curve, though single readings can be large or run the other way; further: the source files actives as falling curves though it sought activators and does not explain the sign; nearly all actives have a fitted effect of over 65% in size
Target sequence (P80244 whole entry, looked up): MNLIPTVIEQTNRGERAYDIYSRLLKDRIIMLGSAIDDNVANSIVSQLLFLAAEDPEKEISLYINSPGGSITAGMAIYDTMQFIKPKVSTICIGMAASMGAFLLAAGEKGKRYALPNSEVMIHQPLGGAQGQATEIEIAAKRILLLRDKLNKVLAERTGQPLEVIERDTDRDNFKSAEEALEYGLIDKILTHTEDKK
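ClpP 10 microg/mL final, pH 8 Tris/KCl buffer with BSA, glycerol, Tween-20; compound pinned in; FRET-FV substrate; RT 20 min; Ex320/Em430; ΔFRET vs ADEP 5.8 microM, DMSO, no enzyme.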
GLP1R cytotox – cytotoxic in the GLP-1 receptor inverse agonist counter-screen. HEK293 cAMP-luciferase reporter cells, luminescence, 24 h. Potency, µM (doses to about 38.3 µM), inactives show at the highest dose activity change, negative = inhibition, usual class: inhibitors. 0.13% of 410,000 active;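 further: loss of luciferase light is scored as toxicity; on the % scale 0 is the no-effect control and ±100 the full control effect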
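MLSMR compounds, 24 hr on cells at 37 deg C/5% CO2; luminescence after luciferase reagent (12 min RT). Inhibition counted as the undesired cytotoxic outcome.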
GLP1R ag – activates the human GLP-1 receptor; Potency, µM (top dose mostly 45.6 µM), for the others: at the highest dose activation, most hits filed as activators; HEK293 GLP-1R CRE-luciferase, luminescence, 4-6 h; cells express a hypersensitive GLP-1R form; 0.007% of 380,000 active; further: % of control where 0% means no effect
Starred values were filed as active, the others as inactive; ? = inconclusive; . = no result given. Unless noted, the call rests on the fitted dose curve; in most records, active means well fitted curve in the direction sought with a large enough effect; inconclusive means small, poorly fitted or top-dose-only effect, or another doubt; inactive means no such curve, though single readings can be large; an effect the other way counts as inactive or inconclusive. Potency means the concentration at half of the fitted maximal effect.

SMILES	GLP-1R inv ag	ClpP mod	GLP1R cytotox	GLP1R ag
COc1ccc(Cn2c(=O)[nH]c3cc(C(=O)NCCC(C)C)ccc3c2=O)cc1	5.0%	-0.5%	8.5%	3.1%
Cc1cc(C)c2cccnc2c1O	.	-2.1%	.	.
COc1ccc(CC(=O)NCc2cccc(CNC(=O)Cc3ccc(OC)c(OC)c3)c2)cc1OC	14.1%	-0.1%	2.3%	10.3%
N/C(=N\OC(=O)c1ccc(=O)n(Cc2ccccc2)c1)c1ccccn1	91.5%	28.2µM*	-0.2%	8.6%
O=[N+]([O-])c1ccc(CSc2ccc(S(=O)(=O)N3CCCCCC3)cn2)cc1	11.2µM*	.	32.5%	20.8%
Cc1cccc(-c2noc(-c3ccccc3NC(=O)C3CC(=O)N(c4ccccc4C)C3)n2)c1 (stereo not drawn)	4.2%	-8.1%	3.6%	.
CCOC(=O)[C@]12CCC=C1N(CCC1=CCCCC1)C(=O)[C@H](CC(=O)NCCc1ccccc1OC)C2	-7.9%	-0.2%	6.7%	7.3%
COc1ccc(C(=O)NCC(c2cccs2)S(=O)(=O)c2ccc(F)c(C)c2)cc1 (stereo not drawn)	?	-1.8%	-7.9%	1.0%
CCOc1ccc(C2CC(=O)Nc3c2c(=O)nc(SCc2ccccc2C)n3C)cc1OC (stereo not drawn)	8.0%	-7.5%	21.5%	.
CC(=O)Nc1ccc(NC(=O)c2ccc(NS(=O)(=O)c3cc(C(C)(C)C)cc(C)c3C)cc2)cc1	?	28.2µM*	?	-14.9%
CCOC(=O)Cn1c(S(=O)(=O)Cc2ccc(F)cc2)nc(-c2ccccc2)c1-c1ccccc1	-35.2%	-6.3%	-3.5%	0.5%
COCCN(Cc1cccs1)S(=O)(=O)c1cc(-c2cc(C)no2)ccc1C	?	-0.9%	3.0%	.
CN1CCN(c2ccc(Cl)cc2NC(=O)c2ccc(=O)n(C)n2)CC1	10µM*	0.8%	3.1%	-2.9%
CCN1C(Br)=CCc2ccccc21	.	-0.1%	.	.
CC(C)Oc1ccc(CNC(=O)C2CCN(c3nc4ccccc4nc3C(F)(F)F)CC2)cc1	?	22.8%	-6.0%	.
COc1ccc(CNC(=O)C(C)n2ccc3cc(S(=O)(=O)N4CCCC4)ccc32)cc1OC (stereo not drawn)	-0.8%	-2.3%	-8.1%	.
CCCCN(CCCC)CCCNC(=O)c1cc(-c2ccc(Cl)s2)nc2ccccc12	-3.3%	35.5µM*	10.6%	.
O=C(Nc1cccc(Cl)c1)C1C2CCC3C(CCC21)C3(Cl)Cl (stereo not drawn)	5.62µM*	-28.1%	-35.2%	-9.0%
O=S1(=O)C=C(SCc2cccc(Cl)c2)Nc2ccccc21	0.0%	31.6µM*	-2.0%	-10.9%
COc1ccccc1NS(=O)(=O)c1cc([N+](=O)[O-])ccc1N/N=C/c1c[nH]c2ccccc12	5.01µM*	2.7%	-23.5%	0.3%
CCc1c(C)nc2nncn2c1Nc1ccc(C(C)C)cc1	-20.1%	-1.8%	0.0%	.
CCOC(=O)N1CCN(c2nc3ccccc3nc2C(C#N)C(=O)NCCc2ccccc2)CC1 (stereo not drawn)	-21.2%	14.1µM*	14.0%	-0.6%
C[N+]1(CC(=O)c2ccc(Cl)c(Cl)c2)CCOCC1	.	-0.5%	.	.
O=C(NNC(=O)c1ccccc1Cl)c1cc2cc(OC(F)(F)F)ccc2[nH]1	2.7%	15.8µM*	0.2%	-0.5%
O=C(/C=C/c1ccc(Br)cc1)N1CCN(c2cccc(C(F)(F)F)c2)CC1	10µM*	-0.7%	-11.8%	-2.2%
SMILES	GLP-1R inv ag	ClpP mod	GLP1R cytotox	GLP1R ag
O=C(NNc1ccc(F)cc1)c1c(F)cccc1Cl	1.12µM*	0.0%	-24.5%	0.1%
COCCn1c(C)cc(O)c(C(c2ccccc2Cl)N2CCN(c3ccccc3)CC2)c1=O (stereo not drawn)	-8.6%	2.1%	14.4%	.
COc1ccc(N2CCN(C3CCN(S(=O)(=O)c4ccc(F)cc4)CC3)CC2)cc1	-10.8%	-1.1%	-0.6%	-6.2%
Cc1cccc2nc(-c3ccccc3)nc(N3CCC(O)(c4ccc(Cl)cc4)CC3)c12	3.55µM*	14.1µM*	-3.2%	-12.0%
COc1cc(/C=C2/C(=O)c3cccc([N+](=O)[O-])c3C2=O)c(Br)cc1O	10µM*	0.8%	?	-0.7%
CCOC(=O)c1c(C)n(S(=O)(=O)c2ccc(C)cc2)c2ccc(NS(=O)(=O)c3ccc(C)cc3)cc12	-24.3%	0.7%	0.2%	.
Cc1ccc(S(=O)(=O)N(C)c2ccc(C(=O)NCC(c3ccco3)N(C)C)cc2)cc1 (stereo not drawn)	7.08µM*	0.2%	-16.1%	-2.9%
COc1ccc(N2CCN(C(=O)CSc3ncccc3-c3nc4ccccc4[nH]3)CC2)cc1	0.0%	25.1µM*	-4.7%	-9.9%
CNC(=O)c1ccccc1Sc1ccc2c(/C=C/c3ccccn3)n[nH]c2c1	.	.	.	13.8%
COc1ccc(-c2cn[nH]c2-c2ccc(OC)cc2O)cc1	10µM*	.	?	-2.2%
CC(C)=CCc1c(O)cc2c(=O)c3ccc(O)cc3oc2c1O	63.7%	1.2%	-5.9%	10.8%
Cc1ccc(CN(C)C(=O)CN2C(=O)NC(c3ccccc3)(c3ccccc3)C2=O)c(C)c1	3.55µM*	2.4%	-15.1%	-1.2%
COc1cc(OC)c(NC2=C(c3ccc(C(F)(F)F)cc3)C(=O)c3ccccc32)cc1Cl	-5.9%	-6.6%	-0.3%	.
COc1ccc2oc(C(=O)OCC(=O)NC3(C#N)CCCC3)c(C)c2c1	3.7%	25.1µM*	1.0%	-4.0%
COc1ccc(C(=O)N(Cc2cc(OC)c(OC)c(OC)c2)CC2CCCO2)cc1 (stereo not drawn)	2.4%	-1.6%	-0.9%	.
Cc1nn(CCc2nn[nH]n2)c2nc(-c3ccccc3)cc(C(F)(F)F)c12	?	3.3%	-6.5%	-5.7%
COc1ccc(-c2ccc(CNCCCSc3nnnn3C)o2)cc1Cl	-7.0%	-0.2%	-3.1%	.
CCN1CCN(c2oc(/C=C/c3ccccc3OC)nc2C#N)CC1	-28.4%	24.3%	51.3%	.
Fc1ccc(-n2nnc(-c3cccnc3)n2)cc1	21.9%	-3.2%	-12.3%	6.3%
O=C(Cc1ccccc1)Nc1cccc(-c2nc3cccnc3s2)c1	15.2%	35.5µM*	1.7%	.
C=CCn1c(-c2cccs2)nc2ccccc21	?	2.82µM*	7.8%	17.8%
COc1ccc2cc(S(=O)(=O)c3ccccc3F)c(=O)oc2c1	-17.3%	4.6%	67.4%	.
OCCNC1=NCCN1	10.9%	31.6µM*	-11.1%	-15.0%
[O-][n+]1ccccc1SSc1cccc[n+]1[O-]	.	.	.	-12.9%
